# In the library only some 2.2% were active in any assay of this set; here they are far more common.
# GalR3 antag = blocks the human galanin receptor 3; AID 651719; 360,000 compounds, 0.44% hits; HEK293 GalR3-CNG cAMP membrane potential fluorescence; galR3 body fused to GalR1 C-terminus; inhibition, % at 3 µM;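 active means inhibition above the screen-wide average plus 3 SD, cut at about 13% in these data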;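 further: forskolin and galanin both at EC90 stimulate the cells; cAMP rise reported by CNG channel membrane potential dye signal; 0% = forskolin plus galanin with DMSO and 100% = forskolin alone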
# Target sequence (O60755 1-299 limits assumed): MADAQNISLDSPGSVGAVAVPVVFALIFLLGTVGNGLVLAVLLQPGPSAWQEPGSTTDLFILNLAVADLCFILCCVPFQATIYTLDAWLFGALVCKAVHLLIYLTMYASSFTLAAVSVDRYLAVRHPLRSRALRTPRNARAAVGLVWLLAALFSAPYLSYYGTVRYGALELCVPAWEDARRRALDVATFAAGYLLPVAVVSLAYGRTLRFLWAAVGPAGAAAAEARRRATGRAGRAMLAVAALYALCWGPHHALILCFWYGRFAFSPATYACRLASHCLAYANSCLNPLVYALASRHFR
# SMARCA2 act = activators of SMARCA2 function; 370,000 compounds, 1% hits; activation, % at 9.1 µM; MG213 cells, MMTV-luciferase reporter, dexamethasone, overnight; AID 652017; in the data active means activation above about 7.8%;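 further: 0% = vehicle wells and 100% = reference activator wells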
# Hsp70 activator = switches on Hsp70 transcription | HeLa Hsp70 promoter luciferase reporter, luminescence; scaled: vehicle 0, proteasome-inhibitor control 100% | AID 1203 | 200,000 compounds, 0.04% hits | activation, % at 10 µM;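 active means activation above the mean across all tested compounds plus 3 SD, cutoff set per campaign, cut at about 5.5% in these data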;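 further: 100% = MG132 at 30 µM as the positive control and 0% = DMSO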
# HIF activator = HIF pathway transcriptional activation; 300,000 compounds, 0.32% hits; activation, % at 7.5 µM (by protocol); AID 1910; U2OS HRE-luciferase reporter, luminescence; normalized: DMSO 0%, desferrioxamine 100%;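 active means mean activation of at least 10% of the iron chelator positive control signal, with at least half of replicates also reaching 10%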
# FXN GAA850 act = increases GAA850 frataxin promoter reporter activity; HEK293 lucGAA850 FXN promoter luciferase reporter, 24 h; percent of 10 µM SAHA response; activation, % at 6 µM; 360,000 compounds, 0.56% hits;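 active means activation above the average of all compounds screened plus 3 SD, cutoff fixed separately per campaign, cut at about 7.5% in these data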;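 further: 0% = DMSO wells and 100% = 10 µM SAHA wells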
# SMARCA2 conf = SMARCA2 activation, confirmation screen. shares compounds with SMARCA2 act. 3,500 compounds, 30% hits. MG213 cells, MMTV-luciferase with dexamethasone, luminescence, overnight; MG213 cells expressing E1A, Rb sequestered; DMSO wells 0%, reference activator 100%. activation, % at 9.1 µM;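 active means activation above its plate's cutoff, the mean activation of tested wells plus 3 SD, cut at about 7.9% in these data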
# VP16 Luc act = counter-screen for SMARCA2 activators: GAL4-VP16 luciferase reporter activation | shares compounds with SMARCA2 act | HEK293 GAL4-VP16 pG5luc reporter, luciferase luminescence; scaled: DMSO wells 0%, SAHA wells 100% | activation, % at 9.1 µM | 3,500 compounds, 41% hits;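 active means activation above the solvent-only control well mean plus 3 SD, averaged across control plates, cut at about 5.2% in these data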
# The depositor's hits bear a star; x = no result given.
SMILES,GalR3 antag,SMARCA2 act,Hsp70 activator,HIF activator,FXN GAA850 act,SMARCA2 conf,VP16 Luc act
CCOC(=O)CCCNC(=O)OC1CC2CC1[C@H]1CCCCN1[C@H]2C (stereo not given in full),x,0,x,x,x,x,x
Cc1nc(SCc2nc3ccc(F)cc3[nH]2)c2oc3ccccc3c2n1,2,0,x,x,3,x,x
O=S1(=O)c2ccc(Br)cc2OC[C@@H](Cc2ccccc2)N1Cc1cn(CCC2OCCCO2)nn1,x,-2,x,x,x,x,x
COCC(C)NC(=O)c1noc2c1CCc1cc(OC)ccc1-2 (stereo not given),-5,9.7*,0,6,4,3,11*
CC(=O)C1=C(C)N(Cc2ccc(F)cc2)C(=S)NC1c1ccc(Br)cc1 (stereo not given),-3,-4,x,x,x,x,x
CN(CCC#N)C(=O)COC(=O)c1ccccc1C(=O)c1ccc(Cl)c([N+](=O)[O-])c1,-8,9.5*,0,-1,2,-10,3
O=C(Nc1ccccc1F)c1csc([C@@H]2C[C@H](O)[C@@H](CO)O2)n1,-6,11*,x,x,2,0,-1
CCOC(=O)C1(Cc2cccc(OC)c2)CCCN(C(=O)CSC)C1 (stereo not given),-12,3,x,3,6,x,x
CCCCC(=O)Nc1ccc(NC(=S)NC(=O)CC(C)C)cc1OC,2,0,0,0,2,x,x
COc1ccc(-c2nnc(-c3ccccc3)o2)cc1OC,-5,8.4*,x,3,4,6,12*
CC(=O)N1CCn2c3c(c4cc(C)ccc42)CCCC31 (stereo not given),-3,8.7*,0,0,1,-4,0
COCCNC(=O)c1cc2ncc(Br)cn2n1,-6,0,0,0,-1,x,x
CCOC(=O)Cn1cc(CN2CCS(=O)(=O)N(Cc3ccc(C)cc3)C(C(=O)OC)C2)nn1 (stereo not given),x,-2,x,x,x,x,x
O=C(OC12CCCN(C1)/C(=C/c1cccc(Cl)c1)C2)c1cccc(F)c1 (stereo not given),x,2,x,x,x,x,x
O=C1c2cccc3cccc(c23)C(=O)N1CCN1CCN(CC(O)COCc2ccc(Cl)cc2)CC1 (stereo not given),-5,8.7*,0,0,-1,8.5*,5.4*
O=C(Nc1ccc(Cl)cc1)N1CCN(Cc2nc3ccccc3c(=O)[nH]2)CC1,x,-4,x,x,x,x,x
O=C1C(=Cc2ccccc2[N+](=O)[O-])Cc2ccccc21,-1,-6,x,x,-5,x,x
Cn1nc(C(=O)N2CCN(c3ccccc3F)CC2)c2c1-c1ccccc1S(=O)(=O)C2,-9,-1,x,0,0,x,x
Cc1cccc2nc(=S)n(C(=O)c3ccco3)n12,-4,8.6*,1,3,3,7,14*
S=C1SCN(Cc2cccnc2)CN1Cc1cccnc1,-2,12*,x,-1,-2,-8,0
C=CCN1C(=O)/C(=C/c2ccc(OC)cc2)S/C1=N/c1nccs1,0,10*,0,0,2,-1,1
Cc1ccccc1NC(=O)c1ccc(CN2CCc3ccccc3C2)cc1,-7,-2,-1,0,-4,x,x
C[C@@H]1C[C@H](O)CCCCCC(=O)Cc2cc(O)cc(O)c2C(=O)O1,x,2,x,x,x,x,x
O=C(OC12CCCN(C1)/C(=C/c1cccc(Cl)c1)C2)C1CCCCC1 (stereo not given),x,-2,x,x,x,x,x
NC(=O)CC1C(=O)N(c2ccccc2)C(=S)N1NC(=O)c1ccc(Br)cc1 (stereo not given),-10,7,x,2,4,x,x
SMILES,GalR3 antag,SMARCA2 act,Hsp70 activator,HIF activator,FXN GAA850 act,SMARCA2 conf,VP16 Luc act
COc1ccc(CCNc2ncccc2C#N)cc1OC,-8,10*,x,3,2,7,9.6*
CCC/C(=N\NC(=O)C1CC1)c1ccccc1,0,8.1*,x,1,2,0,0
COc1cc2c(C#CCCO)c(-c3ccc(C#N)cc3)oc(=O)c2cc1OC,-4,2,x,x,0,x,x
COC(=O)[C@]12C[C@H](CC(=O)NCc3cccc(C(F)(F)F)c3)C(=O)N(Cc3ccc4c(c3)OCO4)C1=C[C@H](C(C)C)O[C@@H]2C1CC1,x,-2,x,x,x,x,x
Clc1cccc(/C=N/Nc2nc(Cl)nc3ccccc23)c1,-3,11*,0,2,7,11*,11*
Cc1nc2ccc(S(=O)(=O)NCC(=O)NCc3cccs3)cc2s1,x,-7,x,x,x,x,x
Cc1ccc(C(=O)Nc2sc3c(c2C(=O)NCc2ccco2)CCCC3)cc1,-6,-1,0,0,6,x,x
Cc1[nH]nc2c1C(c1ccc(Br)cc1)N(Cc1ccccc1)C2=O (stereo not given),-5,0,x,x,x,x,x
COc1cc(C(=O)NCC(=O)NCCCSc2ccccc2)cc(OC)c1OC,-1,8.0*,x,x,0,0,0
CC(C)CNS(=O)(=O)CC1NCc2cc3c(cc21)OCO3 (stereo not given),x,-3,x,x,x,x,x
Cc1ccc(S(=O)(=O)NN=CC2(c3ccccc3)CC2)cc1,-9,9.8*,x,x,-1,-1,-1
COc1ccc(Cn2cc(COC(=O)Nc3ccc(F)cc3)nn2)cc1,x,-4,x,x,x,x,x
O=C(C(=O)N1CCC(CNC(=O)c2sc3ccccc3c2Cl)CC1)c1cccs1,3,-8,x,x,x,x,x
CCOC(=O)c1ccc2nc(NC(=O)C(C)C)sc2c1,-3,10*,0,3,2,8,4
COc1ccc2nc3cc(Cl)ccc3c(Nc3cc(CN4CCCC4)c(O)c(CN4CCCC4)c3)c2n1,-2,68*,x,-1,-7,256*,3
O=C(NNC(=O)C1CC2CCC1C2)c1sc2ccccc2c1Cl (stereo not given),-2,8.4*,0,3,5,5,5
COC(=O)C1=C(C)N(Cc2ccc(C(F)(F)F)cc2)C(=NCc2ccc(C(F)(F)F)cc2)NC1c1ccccc1C(F)(F)F (stereo not given),-1,-1,x,x,x,x,x
CCC(C)c1ccc(N(C(=O)c2ccco2)C(C(=O)NC2CCCC2)c2cccnc2)cc1 (stereo not given),-11,8.1*,x,0,1,4,5.2*
COc1ccc(CCNC(=O)c2ccc3nc(N4CCCCC4)sc3c2)cc1OC,3,10*,x,2,4,3,8.5*
COC(=O)C1=C(C)N(C)C(=NCc2ccc(C(F)(F)F)cc2)NC1c1cccc(F)c1 (stereo not given),-2,1,x,x,x,x,x
